Measured values from PubChem BioAssay (Tox21).
Inconclusive results are not listed. Active and inactive are the calls of the source. Unless noted, calls come from the whole dose curve; as a rule, active = well fitted curve in the direction sought with a large enough effect in the repeat runs; inconclusive = weak or mixed curves; inactive = no such curve, though single readings can be large; an effect the other way counts as inactive or inconclusive.

Key:
[1] = target: Estrogen receptor (Homo sapiens) (UniProt P03372); experiment: qHTS assay to identify small molecule agonists of the estrogen receptor alpha (ER-alpha) signaling pathway in the presence of an antagonist (AID 1259383; calls by dose curve; note: top concentration of the series differs between compounds; nearly all actives have a fitted effect of over 15% in size)
Outline: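 Quantitative HTS confirmation: compounds titrated at 15 concentrations onto estrogen-deprived VM7Luc4E2 cells carrying a four-ERE luciferase construct, with ICI-182,780 present at 10.0nM final. Signal is luminescence after 22hr exposure.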

[2] = qHTS assay to identify small molecule agonists or antagonists of the thyroid stimulating hormone receptor (TSHR) signaling pathway - wild type cell line counter screen (AID 1259384; calls by dose curve)
Outline: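 Wild-type HEK293 cells were plated 18 h at 37 C/5% CO2, pin-dosed with compound plus Ro20-1724 medium, held 30 min at room temperature, then given cAMP-d2 and anti-cAMP-cryptate; fluorescence was read after 1 h. Fifteen concentrations, triplicate.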

[3] = target: Thyrotropin receptor (Homo sapiens) (UniProt P16473); experiment: qHTS assay to identify small molecule antagonists of the thyroid stimulating hormone receptor (TSHR) signaling pathway (AID 1259385; calls by dose curve; note: nearly all actives have a fitted effect of over 20% in size)
Outline: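 TSHR-HEK293 cells were plated and held 18 h at 37C/5% CO2, then given compound plus Ro20-1724 and stimulated with TSH at 1.5 ng/mL final. After 30 min at room temperature, cAMP was detected with cAMP-d2/anti-cAMP-cryptate (1 h) by fluorescence.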

[4] = qHTS assay to identify small molecule agonists of the estrogen receptor alpha (ER-alpha) signaling pathway in the presence of an antagonist - cell viability counter screen (AID 1259386);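 note: series mostly up to about 92 µM; cells exposed to compounds for 22 h at 37 °C before the viability read; nearly all actives have a fitted effect of over 30% in size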
Outline: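 The test measures whether compounds kill ER-alpha reporter cells (VM7Luc4E2) under antagonist co-treatment (ICI-182,780, 10.0nM). Fluorescence from CellTiter-Fluor is read after a 22hr exposure.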

[5] = target: Progesterone receptor (Homo sapiens) (UniProt P06401); experiment: qHTS assay to identify small molecule agonists of the progesterone receptor (PR) signaling pathway (AID 1346784; calls by dose curve; note: nearly all actives have a fitted effect of over 30% in size; note: potency is the fitted concentration of half-maximal effect)
Outline: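 Cells (PR-UAS-bla HEK 293T, GripTite) were plated in assay medium containing 2% charcoal-stripped FBS and incubated 6 hr. Test compounds in DMSO were added for 16 hr at 37C. FRET substrate was then loaded for 2 hr at room temperature before fluorescence reading.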

[6] = target: Progesterone receptor (Homo sapiens) (UniProt P06401); experiment: qHTS assay to identify small molecule antagonists of the progesterone receptor (PR) signaling pathway (AID 1346795; active = well fitted inhibition curve with a large enough effect in the signal ratio in the repeat runs, not every such curve was filed as active; the % refers to the signal ratio)
Outline: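 Antagonist mode: compounds tested against 1 nM (final) promegestone stimulation in HEK293T cells expressing PR-UAS-bla reporter, 16 hr at 37C, 5% CO2; beta-lactamase activity detected via B/G FRET substrate after 2 hr at room temperature.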

[7] = qHTS assay to identify small molecule agonists of the progesterone receptor (PR) signaling pathway - cell viability counter screen (AID 1346799; calls by dose curve; note: nearly all actives have a fitted effect of over 45% in size)
Outline: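 Cells (PR-UAS-bla HEK293T) are plated at 3,000/well in 2% charcoal-stripped FBS medium, rested 6 hr, dosed and incubated 16 hr at 37C. CellTiter-Glo is then added and luminescence measured after 30 min at room temperature.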

[8] = qHTS assay to identify small molecule antagonists of the TGF-beta/Smad signaling pathway - cell viability counter screen (AID 1346824); note: nearly all actives have a fitted effect of over 50% in size
Outline: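 SBE-bla HEK 293T cells were plated overnight at 37 C, then given compounds in DMSO plus TGF-beta1 (added as 0.25 ng/mL solution) for 5 hr. After the bla read, CellTiter-Glo was added to the same wells and luminescence read after 30 min at room temperature.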

[9] = qHTS assay to identify small molecule agonists of the TGF-beta/Smad signaling pathway - cell viability counter screen (AID 1346829); note: top concentration of the series differs between compounds; nearly all actives have a fitted effect of over 45% in size
Outline: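 CellTiter-Glo luminescence readout; SBE-bla HEK 293T cells, overnight plating, compound 5 hr at 37 C/5% CO2, then bla substrate 2 hr RT, then CellTiter-Glo 30 min RT.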

[10] = qHTS assay to identify small molecule agonists of the TGF-beta/Smad signaling pathway (AID 1346859; active = well fitted activation curve with a large enough effect in the signal ratio in the repeat runs, not every such curve was filed as active; the % refers to the signal ratio; note: series mostly up to about 77 µM)
Outline: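 Reporter line: HEK 293T with stably integrated SBE-controlled beta-lactamase. Compound exposure lasts 5 hr at 37 C and 5% CO2; substrate loading follows for 2 hr at room temperature, with emission read at 460 and 530 nm.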

[11] = Human pregnane X receptor (PXR) small molecule agonists, qHTS cell viability counter screen (AID 1346977); note: nearly all actives have a fitted effect of over 50% in size
Outline: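 Cytotoxicity counter screen run in the same wells as the PXR luciferase assay, using PXR-Luc HepG2 cells in charcoal-stripped serum medium. Viability: CellTiter-Fluor fluorescence after 24hr compound treatment.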

[12] = Caspase-3/7 induction in HepG2 cells by small molecules, qHTS assay (AID 1346978); note: nearly all actives have a fitted effect of over 15% in size
Outline: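 Wild-type HepG2 cells (2,000/well) were settled 5 h at 37 C, 5% CO2, then exposed to compounds in DMSO for 17 h. Caspase-3/7 activity was read by luminescence 30 min after adding Caspase-Glo 3/7 reagent at room temperature.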

[13] = Caspase-3/7 induction in CHO-K1 cells by small molecules, qHTS cell viability counter screen (AID 1346979); note: nearly all actives have a fitted effect of over 35% in size
Outline: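 Cytotoxicity counter screen run in parallel with the caspase-3/7 assay: CHO-K1 cells, 16hr compound treatment at 37C, then CellTiter-Fluor for 1hr before fluorescence reading.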

[14] = Caspase-3/7 induction in CHO-K1 cells by small molecules, qHTS assay (AID 1346980); note: nearly all actives have a fitted effect of over 15% in size
Outline: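 Wild-type cells were seeded at 1,500 per well and settled 5 hr at 37 C, 5% CO2, then exposed to DMSO-dissolved compounds for 17 hr. Caspase-Glo 3/7 reagent was added, and luminescence was read after 30min at room temperature.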

[15] = Caspase-3/7 induction in HepG2 cells by small molecules, qHTS cell viability counter screen (AID 1346981); note: series mostly up to about 92 µM; nearly all actives have a fitted effect of over 30% in size
Outline: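 Treatment of HepG2 cells with DMSO-delivered compounds ran 16 hr at 37 C following a 5-hr pre-incubation of 2,000 cells/well. CellTiter-Fluor fluorescence, read after 1 hr, served as the viability measure in a qHTS format.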

[16] = target: Nuclear receptor subfamily 1 group I member 2 (Homo sapiens) (UniProt O75469); experiment: Human pregnane X receptor (PXR) small molecule agonists, qHTS assay (AID 1346982); note: nearly all actives have a fitted effect of over 35% in size; note: potency is the fitted concentration of half-maximal effect
Outline: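 Stable HepG2 line reporting PXR-mediated CYP3A4 expression via luciferase. Treatment: 24 hr with compounds in DMSO at 37 C. Detection: ONE-Glo luminescence.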

[17] = qHTS assay to identify small molecule antagonists of the progesterone receptor (PR) signaling pathway - cell viability counter screen (AID 1346798); note: series mostly up to about 92 µM; nearly all actives have a fitted effect of over 50% in size
Outline: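 Counter screen for cytotoxicity: viability of PR-UAS-bla HEK293T cells was measured with CellTiter-Glo luminescence following 16 hr compound exposure in the presence of R5020.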

[18] = target: Thyrotropin-releasing hormone receptor (Homo sapiens) (UniProt P34981); experiment: qHTS assay to identify small molecule antagonists of the thyrotropin-releasing hormone receptor (TRHR) signaling pathway (AID 1346877; active = well fitted inhibition curve with a large enough effect in the repeat runs, not every such curve was filed as active; note: series mostly up to about 51 µM)
Outline: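 Overnight-plated (18 h, 37 °C) HEK293 cells expressing TRHR were dye-loaded 2 h, treated with compound, then stimulated with TRH at 1 nM final. Fluorescence intensity was captured every second for 3 min.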

[19] = target: Thyrotropin-releasing hormone receptor (Homo sapiens) (UniProt P34981); experiment: qHTS assay to identify small molecule agonists of the thyrotropin-releasing hormone receptor (TRHR) signaling pathway (AID 1346891; calls by dose curve;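 note: HEK293 cells expressing TRHR with calcium dye readout; series mostly up to about 58 µM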)
Outline: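 Cells: TRHR-Hek293, seeded and incubated 18 h. Dye loading: 2 h at 37 °C. Compound added from DMSO stock by pin tool. Read-out: kinetic calcium fluorescence over 3 min.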

Measured: Potency

Sequence of Progesterone receptor (Homo sapiens) (P06401 whole entry, looked up): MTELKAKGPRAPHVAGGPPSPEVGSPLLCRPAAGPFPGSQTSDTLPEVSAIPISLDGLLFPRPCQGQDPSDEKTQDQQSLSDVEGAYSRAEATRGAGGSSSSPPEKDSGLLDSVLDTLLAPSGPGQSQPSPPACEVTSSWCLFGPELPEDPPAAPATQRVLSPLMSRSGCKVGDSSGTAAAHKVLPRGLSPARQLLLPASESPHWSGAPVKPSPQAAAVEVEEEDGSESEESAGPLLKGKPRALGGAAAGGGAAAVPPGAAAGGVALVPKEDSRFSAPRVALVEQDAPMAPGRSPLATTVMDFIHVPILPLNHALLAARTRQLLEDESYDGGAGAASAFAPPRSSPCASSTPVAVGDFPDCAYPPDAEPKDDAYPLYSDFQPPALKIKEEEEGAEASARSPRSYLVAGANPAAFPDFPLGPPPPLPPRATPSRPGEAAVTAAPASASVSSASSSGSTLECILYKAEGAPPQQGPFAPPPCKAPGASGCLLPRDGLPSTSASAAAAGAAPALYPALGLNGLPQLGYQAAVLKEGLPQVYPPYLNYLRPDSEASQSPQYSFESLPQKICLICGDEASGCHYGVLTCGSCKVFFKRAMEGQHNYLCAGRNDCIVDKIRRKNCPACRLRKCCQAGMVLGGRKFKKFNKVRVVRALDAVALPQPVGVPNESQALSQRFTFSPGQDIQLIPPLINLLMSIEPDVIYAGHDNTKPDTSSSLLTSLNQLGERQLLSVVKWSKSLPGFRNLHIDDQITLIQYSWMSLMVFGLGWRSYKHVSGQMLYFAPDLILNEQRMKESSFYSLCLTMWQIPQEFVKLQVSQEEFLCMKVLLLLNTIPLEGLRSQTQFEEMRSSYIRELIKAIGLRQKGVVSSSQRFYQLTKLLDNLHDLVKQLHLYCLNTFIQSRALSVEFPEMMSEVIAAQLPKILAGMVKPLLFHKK
Sequence of Nuclear receptor subfamily 1 group I member 2 (Homo sapiens) (O75469 whole entry, looked up): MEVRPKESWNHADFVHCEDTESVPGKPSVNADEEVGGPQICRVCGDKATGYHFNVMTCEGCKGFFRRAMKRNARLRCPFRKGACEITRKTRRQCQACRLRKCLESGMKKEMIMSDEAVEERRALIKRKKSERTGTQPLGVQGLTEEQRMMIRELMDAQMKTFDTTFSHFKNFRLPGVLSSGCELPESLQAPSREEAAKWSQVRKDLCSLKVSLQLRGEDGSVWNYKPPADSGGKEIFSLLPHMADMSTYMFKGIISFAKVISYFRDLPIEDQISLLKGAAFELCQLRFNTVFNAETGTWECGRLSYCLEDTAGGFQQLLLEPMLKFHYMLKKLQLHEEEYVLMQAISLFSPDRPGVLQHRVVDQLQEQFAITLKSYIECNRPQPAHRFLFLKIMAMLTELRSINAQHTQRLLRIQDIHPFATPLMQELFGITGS
Sequence of Thyrotropin receptor (Homo sapiens) (P16473 whole entry, looked up): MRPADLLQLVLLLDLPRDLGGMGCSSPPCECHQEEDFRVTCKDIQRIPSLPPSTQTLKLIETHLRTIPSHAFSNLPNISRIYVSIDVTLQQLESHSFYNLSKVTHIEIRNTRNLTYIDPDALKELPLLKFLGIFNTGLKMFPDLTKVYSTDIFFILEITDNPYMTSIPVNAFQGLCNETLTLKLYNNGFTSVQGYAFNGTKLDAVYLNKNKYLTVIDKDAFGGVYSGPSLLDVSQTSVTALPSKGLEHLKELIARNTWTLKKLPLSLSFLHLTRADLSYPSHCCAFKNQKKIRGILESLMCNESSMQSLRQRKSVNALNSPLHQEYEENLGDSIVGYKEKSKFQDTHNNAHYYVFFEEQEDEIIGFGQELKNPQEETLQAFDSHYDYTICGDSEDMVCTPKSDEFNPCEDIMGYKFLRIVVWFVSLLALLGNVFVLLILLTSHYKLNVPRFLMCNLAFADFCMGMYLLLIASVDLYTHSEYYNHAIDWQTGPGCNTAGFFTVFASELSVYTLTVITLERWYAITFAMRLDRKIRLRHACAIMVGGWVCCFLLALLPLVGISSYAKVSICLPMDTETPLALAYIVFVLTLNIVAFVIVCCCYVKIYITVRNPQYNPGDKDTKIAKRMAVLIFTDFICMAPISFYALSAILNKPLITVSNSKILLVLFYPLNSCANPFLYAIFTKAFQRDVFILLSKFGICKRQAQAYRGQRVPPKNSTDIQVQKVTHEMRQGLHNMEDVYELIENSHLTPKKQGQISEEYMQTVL
Sequence of Thyrotropin-releasing hormone receptor (Homo sapiens) (P34981 whole entry, looked up): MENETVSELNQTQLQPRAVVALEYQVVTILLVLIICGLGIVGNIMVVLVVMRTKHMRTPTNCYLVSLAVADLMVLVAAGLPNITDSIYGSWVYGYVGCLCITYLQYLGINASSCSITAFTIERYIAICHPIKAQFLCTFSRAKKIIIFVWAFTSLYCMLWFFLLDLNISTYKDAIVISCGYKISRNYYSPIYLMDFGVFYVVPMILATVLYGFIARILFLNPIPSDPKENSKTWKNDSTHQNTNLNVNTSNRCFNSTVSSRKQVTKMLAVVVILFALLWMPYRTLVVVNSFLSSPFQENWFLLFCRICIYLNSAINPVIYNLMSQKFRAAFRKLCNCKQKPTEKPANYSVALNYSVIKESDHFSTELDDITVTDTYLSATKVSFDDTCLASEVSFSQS
Sequence of Estrogen receptor (Homo sapiens) (P03372 whole entry, looked up): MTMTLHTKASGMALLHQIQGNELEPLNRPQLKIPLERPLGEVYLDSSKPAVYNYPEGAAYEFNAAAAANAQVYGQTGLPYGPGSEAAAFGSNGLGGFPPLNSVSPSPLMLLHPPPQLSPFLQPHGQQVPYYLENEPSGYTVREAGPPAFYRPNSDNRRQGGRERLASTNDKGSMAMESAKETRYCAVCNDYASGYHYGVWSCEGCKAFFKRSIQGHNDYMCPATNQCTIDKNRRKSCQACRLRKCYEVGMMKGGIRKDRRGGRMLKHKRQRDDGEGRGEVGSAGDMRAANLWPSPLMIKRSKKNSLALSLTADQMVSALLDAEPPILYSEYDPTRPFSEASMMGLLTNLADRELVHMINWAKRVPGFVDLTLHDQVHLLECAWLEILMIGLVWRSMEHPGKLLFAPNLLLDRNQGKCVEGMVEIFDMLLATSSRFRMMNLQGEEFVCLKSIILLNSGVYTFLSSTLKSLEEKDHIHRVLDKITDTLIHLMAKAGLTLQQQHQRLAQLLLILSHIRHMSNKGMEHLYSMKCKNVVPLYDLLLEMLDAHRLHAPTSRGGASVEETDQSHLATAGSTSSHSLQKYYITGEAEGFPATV

CCCCC(CC)COC(=O)CC#N (stereo not given)
active: [16] 2.73 µM
not listed: [17] | [18] | [19]
inactive: all other assays above

CCC(C)SSC(C)CC (stereo not given)
not listed: [7]
inactive: all other assays above

CCN1CCN(C(=O)N[C@@H](C(=O)N[C@@H]2C(=O)N3[C@@H]2SC(C)(C)[C@H]3C(=O)O)c2ccccc2)C(=O)C1=O
not listed: [14]
inactive: all other assays above

C/C=C(\C)C=O
active: [5] 21.8 µM
inactive: all other assays above

CCCCNCC
not listed: [8]
inactive: all other assays above

CC(=O)OC/C=C(/C)CCC=C(C)C
not listed: [18] | [19]
inactive: all other assays above

Nc1cc(S(=O)(=O)O)ccc1O
inactive: all assays above
